# Data published in PubChem BioAssay AID1159580 (chemical genetic matrix, 2015).
# “And” between values parts separate entries of the source, which are not always exact repeats. Equal values may be shown once. Among all 5,500 compounds or so, about 2,000 (36%) were called active. Another 18% or so got no clear call; they are omitted. The list shows a part of the results. A number with no mark means an inactive call. Rule as the data show it: active = normalized growth mostly below about 0.91 (no sharp cut-off); inconclusive = no clear call, values can overlap the other calls; inactive = mostly above about 0.92.
# Test: chemical genetic growth profiling, strain panel (AID 1159580);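 also: tested at 20 µM; growth read once vehicle control cultures reached saturation at 30 °C; 1 = growth at the plate median or of vehicle wells; lower values mean less growth of the strain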
# Details: growth OD
structure (smiles),measurement,setting,value
CC(C)C(=O)Nc1ccc([N+](=O)[O-])c(C(F)(F)F)c1,normalized growth,"S. cerevisiae deletion strains, locus YKL009W, strain mrt4, hits give low values",0.984
same,normalized growth,"S. cerevisiae deletion strains, locus YKL068W, hits give low values",0.984
same,normalized growth,"S. cerevisiae deletion strains, locus YKL085W, strain MDH1 (second series), hits give low values",0.987
same,normalized growth,"S. cerevisiae deletion strains, locus YKL085W, strain MDH1, hits give low values",0.987
same,normalized growth,"S. cerevisiae deletion strains, locus YKL160W, strain elf1, hits give low values",1
same,normalized growth,"S. cerevisiae deletion strains, locus YKL190W, strain CNB1, hits give low values",0.992
same,normalized growth,"S. cerevisiae deletion strains, locus YKR001C, strain vps1, hits give low values",0.837 (active)
same,normalized growth,"S. cerevisiae deletion strains, locus YKR026C, strain gcn3, hits give low values",1.01
same,normalized growth,"S. cerevisiae deletion strains, locus YKR091W, strain srl3, hits give low values",1.01
same,normalized growth,"S. cerevisiae deletion strains, locus YLL001W, strain dnm1, hits give low values",1.03
same,normalized growth,"S. cerevisiae deletion strains, locus YLL026W, hits give low values",1.02
same,normalized growth,"S. cerevisiae deletion strains, locus YLL041C, strain sdh2, hits give low values",1.01
same,normalized growth,"S. cerevisiae deletion strains, locus YLR027C, strain aat2, hits give low values",1.02
same,normalized growth,"S. cerevisiae deletion strains, locus YLR039C, strain RIC1, hits give low values",0.826
same,normalized growth,"S. cerevisiae deletion strains, locus YLR058C, strain SHM2, hits give low values",0.99
same,normalized growth,"S. cerevisiae deletion strains, locus YLR102C, strain apc9, hits give low values",0.968
same,normalized growth,"S. cerevisiae deletion strains, locus YLR113W, strain HOG1, hits give low values",0.93
same,normalized growth,"S. cerevisiae deletion strains, locus YLR221C, strain rsa3, hits give low values",1.04
same,normalized growth,"S. cerevisiae deletion strains, locus YLR258W, strain gsy2, hits give low values",1.02
same,normalized growth,"S. cerevisiae deletion strains, locus YLR262C, strain YPT6 (second series), hits give low values",1.01
same,normalized growth,"S. cerevisiae deletion strains, locus YLR262C, strain YPT6, hits give low values",0.899
same,normalized growth,"S. cerevisiae deletion strains, locus YLR268W, strain sec22, hits give low values",0.96
same,normalized growth,"S. cerevisiae deletion strains, locus YLR320W, strain mms22, hits give low values",1.03
same,normalized growth,"S. cerevisiae deletion strains, locus YLR330W, strain CHS5, hits give low values",0.987
same,normalized growth,"S. cerevisiae deletion strains, locus YLR342W, strain FKS1 (second series), hits give low values",0.96
same,normalized growth,"S. cerevisiae deletion strains, locus YLR342W, strain FKS1, hits give low values",1.01
same,normalized growth,"S. cerevisiae deletion strains, locus YLR357W, strain rsc2, hits give low values",1.09
same,normalized growth,"S. cerevisiae deletion strains, locus YLR370C, strain arc18, hits give low values",1.03
same,normalized growth,"S. cerevisiae deletion strains, locus YLR371W, strain rom2, hits give low values",0.974
same,normalized growth,"S. cerevisiae deletion strains, locus YLR384C, strain iki3, hits give low values",1.03
same,normalized growth,"S. cerevisiae deletion strains, locus YLR418C, strain cdc73, hits give low values",0.896
same,normalized growth,"S. cerevisiae deletion strains, locus YML016C, strain PPZ1, hits give low values",0.981
same,normalized growth,"S. cerevisiae deletion strains, locus YML032C, strain rad52, hits give low values",0.974
same,normalized growth,"S. cerevisiae deletion strains, locus YML120C, strain ndi1, hits give low values",1.01
same,normalized growth,"S. cerevisiae deletion strains, locus YML124C, strain tub3, hits give low values",0.972
same,normalized growth,"S. cerevisiae deletion strains, locus YMR058W, strain fet3, hits give low values",1.03
same,normalized growth,"S. cerevisiae deletion strains, locus YMR078C, strain ctf18, hits give low values",0.976
same,normalized growth,"S. cerevisiae deletion strains, locus YMR125W, strain sto1, hits give low values",1.03
same,normalized growth,"S. cerevisiae deletion strains, locus YMR129W, hits give low values",1.02
same,normalized growth,"S. cerevisiae deletion strains, locus YMR205C, strain PFK2, hits give low values",1.02
same,normalized growth,"S. cerevisiae deletion strains, locus YMR223W, strain ubp8, hits give low values",0.982
same,normalized growth,"S. cerevisiae deletion strains, locus YMR231W, strain pep5, hits give low values",1.03
same,normalized growth,"S. cerevisiae deletion strains, locus YMR263W, strain SAP30, hits give low values",0.982 and 1
same,normalized growth,"S. cerevisiae deletion strains, locus YMR307W, strain GAS1, hits give low values",0.832
same,normalized growth,"S. cerevisiae deletion strains, locus YNL067W, strain RPL9B, hits give low values",0.99
same,normalized growth,"S. cerevisiae deletion strains, locus YNL071W, strain lat1, hits give low values",1.02
same,normalized growth,"S. cerevisiae deletion strains, locus YNL128W, strain TEP1, hits give low values",1.01
same,normalized growth,"S. cerevisiae deletion strains, locus YNL153C, strain GIM3, hits give low values",0.99 and 0.977
same,normalized growth,"S. cerevisiae deletion strains, locus YNL175C, strain NOP13, hits give low values",0.977
same,normalized growth,"S. cerevisiae deletion strains, locus YNL183C, strain NPR1, hits give low values",0.91
same,normalized growth,"S. cerevisiae deletion strains, locus YNL197C, strain WHI3, hits give low values",0.968
same,normalized growth,"S. cerevisiae deletion strains, locus YNL209W, strain ssb2, hits give low values",1.01
same,normalized growth,"S. cerevisiae deletion strains, locus YNL224C, strain SQS1, hits give low values",0.96
same,normalized growth,"S. cerevisiae deletion strains, locus YNL233W, strain BNI4, hits give low values",0.955
same,normalized growth,"S. cerevisiae deletion strains, locus YNL248C, strain rpa49, hits give low values",1.06
same,normalized growth,"S. cerevisiae deletion strains, locus YNL250W, strain rad50, hits give low values",0.989
same,normalized growth,"S. cerevisiae deletion strains, locus YNL271C, strain bni1, hits give low values",0.975
same,normalized growth,"S. cerevisiae deletion strains, locus YNL298W, strain CLA4, hits give low values",0.978
same,normalized growth,"S. cerevisiae deletion strains, locus YNL307C, strain MCK1, hits give low values",0.958
same,normalized growth,"S. cerevisiae deletion strains, locus YNL322C, strain KRE1 (second series), hits give low values",1.02
same,normalized growth,"S. cerevisiae deletion strains, locus YNL322C, strain KRE1, hits give low values",0.997 and 1.04
same,normalized growth,"S. cerevisiae deletion strains, locus YNR049C, strain mso1, hits give low values",1.02
same,normalized growth,"S. cerevisiae deletion strains, locus YNR052C, strain pop2, hits give low values",0.978
same,normalized growth,"S. cerevisiae deletion strains, locus YOL006C, strain TOP1, hits give low values",0.851
same,normalized growth,"S. cerevisiae deletion strains, locus YOL012C, strain htz1",1.09
same,normalized growth,"S. cerevisiae deletion strains, locus YOL147C, strain pex11, hits give low values",0.978
same,normalized growth,"S. cerevisiae deletion strains, locus YOR001W, strain rrp6, hits give low values",1.05
same,normalized growth,"S. cerevisiae deletion strains, locus YOR061W, strain CKA2, hits give low values",0.987
same,normalized growth,"S. cerevisiae deletion strains, locus YOR069W, strain VPS5, hits give low values",0.99
same,normalized growth,"S. cerevisiae deletion strains, locus YOR070C, strain gyp1, hits give low values",1
same,normalized growth,"S. cerevisiae deletion strains, locus YOR080W, strain dia2, hits give low values",1.03
same,normalized growth,"S. cerevisiae deletion strains, locus YOR083W, strain WHI5 (second series), hits give low values",0.9
same,normalized growth,"S. cerevisiae deletion strains, locus YOR083W, strain WHI5, hits give low values",0.999
same,normalized growth,"S. cerevisiae deletion strains, locus YOR106W, strain vam3, hits give low values",1.04
same,normalized growth,"S. cerevisiae deletion strains, locus YOR136W, strain idh2, hits give low values",0.981
same,normalized growth,"S. cerevisiae deletion strains, locus YOR144C, strain elg1, hits give low values",0.966
same,normalized growth,"S. cerevisiae deletion strains, locus YOR184W, strain ser1, hits give low values",0.939
same,normalized growth,"S. cerevisiae deletion strains, locus YOR231W, strain MKK1, hits give low values",0.952
same,normalized growth,"S. cerevisiae deletion strains, locus YOR265W, strain rbl2, hits give low values",1
same,normalized growth,"S. cerevisiae deletion strains, locus YOR270C, strain vph1, hits give low values",1.03
same,normalized growth,"S. cerevisiae deletion strains, locus YOR290C, strain snf2, hits give low values",1.02
same,normalized growth,"S. cerevisiae deletion strains, locus YOR316C, strain cot1, hits give low values",0.977
same,normalized growth,"S. cerevisiae deletion strains, locus YPL051W, strain arl3, hits give low values",1
same,normalized growth,"S. cerevisiae deletion strains, locus YPL055C, strain LGE1, hits give low values",0.953 and 1.01
same,normalized growth,"S. cerevisiae deletion strains, locus YPL078C, strain atp4, hits give low values",1
same,normalized growth,"S. cerevisiae deletion strains, locus YPL106C, strain sse1, hits give low values",1.01
same,normalized growth,"S. cerevisiae deletion strains, locus YPL240C, strain hsp82, hits give low values",1
same,normalized growth,"S. cerevisiae deletion strains, locus YPL241C, strain CIN2, hits give low values",0.985 and 1
same,normalized growth,"S. cerevisiae deletion strains, locus YPL256C, strain CLN2, hits give low values",0.991
same,normalized growth,"S. cerevisiae deletion strains, locus YPR119W, strain clb2, hits give low values",0.973
same,normalized growth,"S. cerevisiae deletion strains, locus YPR141C, strain kar3, hits give low values",0.98
same,normalized growth,"S. cerevisiae deletion strains, locus YPR163C, strain tif3, hits give low values",0.987
same,normalized growth,"S. cerevisiae deletion strains, locus YPR167C, strain met16, hits give low values",0.984
same,normalized growth,"S. cerevisiae deletion strains, strain wtn01, hits give low values",0.954
same,normalized growth,"S. cerevisiae strains, strain wild type, hits give low values",0.986
